# Assay results: PubChem BioAssay (NCATS)
# Inconclusive results are not listed. Calls of active or inactive are those of the source. Calls follow the shape of the dose curve; as a rule, active = well fitted inhibition curve with a large enough effect; inconclusive = small, poorly fitted or top-dose-only effect; inactive = flat fitted curve, though single readings scatter.
# Molecular target: Luciferin 4-monooxygenase (Photinus pyralis) (UniProt P08659)
# Experiment: Biochemical firefly luciferase enzyme assay for NPC (AID 624030);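 also: purified P. pyralis luciferase at 10 nM with luciferin and ATP substrate; 0% = DMSO and -100% = full luciferase inhibition by PTC124 control; nearly all actives have a fitted effect of over 70% in size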
# Conditions: purified P. pyralis luciferase, luminescence, 5 min; series mostly up to 58.6 µM; activity change, negative = inhibition: at the top concentration
# Procedure, shortened: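 Counter-screen for direct inhibition of the luciferase enzyme by approved-drug library compounds, run at 10 nM enzyme in 50 mM Tris acetate (final). Luminescence was read within 5 min of enzyme-buffer addition and normalized to PTC124 versus DMSO (0%).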
# Chain of Luciferin 4-monooxygenase (Photinus pyralis) (P08659 whole entry, looked up): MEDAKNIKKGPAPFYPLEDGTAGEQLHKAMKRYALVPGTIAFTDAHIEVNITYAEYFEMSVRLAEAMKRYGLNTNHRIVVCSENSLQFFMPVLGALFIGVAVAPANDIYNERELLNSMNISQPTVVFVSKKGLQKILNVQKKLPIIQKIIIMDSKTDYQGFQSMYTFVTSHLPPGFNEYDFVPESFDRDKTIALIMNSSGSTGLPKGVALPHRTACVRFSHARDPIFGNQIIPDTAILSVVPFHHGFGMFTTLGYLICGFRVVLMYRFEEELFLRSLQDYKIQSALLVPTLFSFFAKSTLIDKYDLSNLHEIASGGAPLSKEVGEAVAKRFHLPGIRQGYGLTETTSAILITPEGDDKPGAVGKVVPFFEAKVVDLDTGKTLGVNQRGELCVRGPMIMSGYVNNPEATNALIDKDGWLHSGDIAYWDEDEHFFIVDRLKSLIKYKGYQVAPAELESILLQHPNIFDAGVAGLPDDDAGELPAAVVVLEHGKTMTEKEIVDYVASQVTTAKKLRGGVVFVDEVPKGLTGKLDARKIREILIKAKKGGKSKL
row,SMILES,"activity change, negative = inhibition"
1,CCN(CC)CCN1C(=O)CN=C(c2ccccc2F)c2cc(Cl)ccc21,3.84% (inactive)
2,CCN(C(C)=O)c1cccc(-c2ccnc3c(C#N)cnn23)c1,5.21% (inactive)
3,Cc1cccc(C)c1NC1=NCCCS1,2.62% (inactive)
4,CC(C)NCC(O)c1ccccc1Cl (configuration not stated),2.1% (inactive)
5,O=P1(NCCCl)OCCCN1CCCl (configuration not stated),3.73% [at 24.9 µM] (inactive)
6,Cc1ccc(-c2nc3ccc(C)cn3c2CC(=O)N(C)C)cc1,-6.1% (inactive)
7,c1ccc(C2CC2)c(OCC2=NCCN2)c1,2.48% (inactive)
8,CN1C(=S)CN=C(c2ccccc2)c2cc(Cl)ccc21,-2.58% (inactive)
9,CCN(CC)CCOC(=O)C(O)(c1ccccc1)c1ccccc1,1.82% (inactive)
10,O=C(NC(O)C(Cl)(Cl)Cl)NC(O)C(Cl)(Cl)Cl (configuration not stated),-1.66% (inactive)
11,CC(C)(N)Cc1ccc(Cl)cc1,-0.575% (inactive)
12,NP(N)(=O)NC(=O)c1ccc(F)cc1,27.1% (inactive)
13,O=[N+]([O-])c1cc([As](=O)(O)O)ccc1O,0.0195% [at 24.9 µM] (inactive)
14,CC(=O)[C@H]1CC[C@H]2[C@@H]3CC[C@H]4C[C@](C)(O)CC[C@]4(C)[C@H]3CC[C@]12C,-3.35% (inactive)
15,CC(C)=CC1C(C(=O)OCc2cccc(Oc3ccccc3)c2)C1(C)C (configuration not stated),-0.815% (inactive)
16,NCC1(CC(=O)O)CCCCC1,0.552% [at 24.9 µM] (inactive)
17,Clc1cccc(N2CCNCC2)c1,3.52% (inactive)
18,c1ccc2c(c1)OCC(C1=NCCN1)O2 (configuration not stated),1.35% (inactive)
19,NCC(CC(=O)O)c1ccc(Cl)cc1 (configuration not stated),3.23% (inactive)
20,N#CC(C#N)=Cc1ccc(O)c(O)c1,-9.81% (inactive)
21,CC[C@@H](CO)NC(=O)[C@@H]1C=C2c3cccc4[nH]cc(c34)C[C@H]2N(C)C1,-11.3% (inactive)
22,Cn1c(CCCC(=O)O)nc2cc(N(CCCl)CCCl)ccc21,-3.06% (inactive)
